Assay [1] has as its target T1, Aspartate--tRNA(Asp/Asn) ligase (Mycobacterium tuberculosis (strain ATCC 25618 / H37Rv)) (UniProt P9WFW3). Note: in the data most compounds retested in dose-response had high values.
T1 sequence (whole entry): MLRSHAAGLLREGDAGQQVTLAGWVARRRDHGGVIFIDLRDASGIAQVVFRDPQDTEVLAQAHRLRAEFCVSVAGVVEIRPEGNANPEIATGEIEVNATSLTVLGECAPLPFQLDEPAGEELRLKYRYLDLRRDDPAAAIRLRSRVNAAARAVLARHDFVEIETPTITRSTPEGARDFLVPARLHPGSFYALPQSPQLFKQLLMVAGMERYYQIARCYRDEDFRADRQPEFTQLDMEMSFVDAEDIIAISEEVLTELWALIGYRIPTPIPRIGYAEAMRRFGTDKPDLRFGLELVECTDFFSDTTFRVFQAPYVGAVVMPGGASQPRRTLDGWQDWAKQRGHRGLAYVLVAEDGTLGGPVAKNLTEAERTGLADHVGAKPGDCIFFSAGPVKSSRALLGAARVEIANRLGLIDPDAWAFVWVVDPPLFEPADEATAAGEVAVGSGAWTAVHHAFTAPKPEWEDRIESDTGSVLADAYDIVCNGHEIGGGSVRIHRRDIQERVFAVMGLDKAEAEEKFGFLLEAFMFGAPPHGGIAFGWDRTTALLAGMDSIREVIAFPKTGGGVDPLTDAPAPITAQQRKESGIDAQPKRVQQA
Kind of assay: Assay for Asp RNA synthetase-1 from Mycobacterium tuberculosis. The format is functional. The arrangement: scale not given: direction of the effect not stated beside the values. Particulars: 30 µM.

For assay [2], the target named is Shiga toxin 2 (Escherichia coli O157:H7) (UniProt P09385+P09386). Kind of assay: E. coli 0.157:H7 Shiga Toxin SOP - stx2 screening assay. The format is functional. Also on record: scale not given: direction of the effect not stated beside the values. Particulars: 30 µM.

Each structure is given as a SMILES string.

On to `NC(=O)CN1CCC(NC(=O)Nc2nccs2)CC1`, for which the results for the Percent Effect in assay [1] and in assay [2] were -4.06% and -29.4%, respectively.

Take `Cn1cccc1C(=O)NCc1cnc2n1CCN(C(=O)N1CCCC1)C2`: the Percent Effect was -0.495% in assay [1] and -94.8% in assay [2].

With `O=C(NCCCN1CCCCC1)c1ccc(-n2ccc3ccccc32)s1`, the values for the Percent Effect in assay [1] and in assay [2] were 5.58% and -90%, respectively.

Regarding `CN(C)C(=O)Cc1nc(CN2CCCCC2Cn2cccn2)cs1` (stereo not given), the figures for the Percent Effect in assay [1] and in assay [2] were 2.64% and -25.1%, respectively.

Turning to `Cc1cnn(CC2CCCN2CC(=O)Nc2cc(C(C)(C)C)no2)c1` (stereo not given), the values for the Percent Effect in assay [1] and in assay [2] were 0.278% and -37.5%, respectively.

Take `CCc1nc(CN2CCN(c3ncnc4cc(F)ccc34)CC2)no1`: the Percent Effect in assay [1] was -1.46%; in assay [2], -69.6%.

As for `Cc1cnn(CCC(=O)N2CCOC(c3nc(C(C)(C)C)n[nH]3)C2)c1` (stereo not given), the Percent Effect in assay [1] was -1.81%; in assay [2], -26.2%.

Regarding `CCc1nccn1C1CCCN(C(=O)c2cc3nc(C)ccc3o2)C1` (stereo not given), the Percent Effect was -2.42% in assay [1] and 20.3% in assay [2].

With `CCS(=O)(=O)N1CC[C@]2(C[C@@H](OCC3CC3)CO2)C1`, the values for the Percent Effect in assay [1] and in assay [2] were -1.4% and 11%, respectively.

For `CCOc1ccc(C(=O)NS(=O)(=O)c2cncc(Br)c2)cc1OC`, the values for the Percent Effect in assay [1] and in assay [2] were -5.81% and -12%, respectively.

Consider `CN(C)C(=O)N1CCN(C(=O)CCc2ccccc2)[C@H]2CS(=O)(=O)C[C@H]21`, for which the Percent Effect in assay [1] was 3.33%; in assay [2] it was -13.3%.

Take `O=C(NCC1CC1)Nc1cccc(N2CCN(CC3CC3)CC2)c1`: the values for the Percent Effect in assay [1] and in assay [2] were -1.59% and -38.1%, respectively.

Turning to `Cn1ncc2c(=O)[nH]c(CN3CCCC3c3cccs3)nc21` (stereo not given), the Percent Effect in assay [1] is -0.799%; in assay [2] it was 3.97%.

Turning to `O=C(Cn1ccc2c(Cl)cccc21)N[C@@H](C(=O)O)c1ccccc1`, the Percent Effect in assay [1] was -6.24%; in assay [2], -13.8%.

For the compound `COc1cc(C(=O)N(Cc2ccc(F)cc2)C2CC2)cc2c1OCCO2`, the Percent Effect in assay [1] was 9.07%; in assay [2] it was -12.1%.

Turning to `CC(=O)NC(C)CC(=O)NCc1cccnc1Oc1ccccc1C` (stereo not given), the values for the Percent Effect in assay [1] and in assay [2] were -4.43% and 2.41%, respectively.

In the case of `Cc1nc(C2CCCN2Cc2ncc(C(C)C)o2)no1` (stereo not given), the Percent Effect in assay [1] was -2.92%; in assay [2], -16.6%.

`O=C(NC[C@H]1OC[C@@H]2CCN(Cc3ccco3)C[C@@H]21)c1ccsc1`: the Percent Effect was -1.14% in assay [1] and 4.74% in assay [2].

On to `CSc1sc(NC(=O)Cc2c(C)nc(C)[nH]c2=O)nc1C`, for which the Percent Effect was -2.08% in assay [1] and -7.28% in assay [2].

`O=C(CCNc1ncccn1)NCCc1ccn(-c2ccccc2)n1`: the Percent Effect in assay [1] was -3.01%; in assay [2], -46.2%.

`O=C(Nc1nccs1)NC1CCN(Cc2ccccc2)C1` (stereo not given): the Percent Effect is -1.92% in assay [1] and -17.1% in assay [2].

For `CC(=O)N1CCCC1c1nccnc1Nc1cccc(C)n1` (stereo not given), the Percent Effect was 1.07% in assay [1] and -5.74% in assay [2].

Regarding `COc1ccc(C2CCCN2S(=O)(=O)N(C)CC(C)C)cc1` (stereo not given), the Percent Effect is 1.67% in assay [1] and -7.35% in assay [2].

In the case of `COCc1noc(C2(c3ccc(Br)cc3)CCOCC2)n1`, the Percent Effect was 0.524% in assay [1] and -0.633% in assay [2].

For the compound `CCOc1ncccc1NC(=O)N1CCc2ccccc2C1`, the values for the Percent Effect in assay [1] and in assay [2] were 19.1% and 3.47%, respectively.

As to `Cn1ncc2c1NC(=O)CC2c1ccccc1Cl` (stereo not given), the values for the Percent Effect in assay [1] and in assay [2] were 1.14% and 6%, respectively.

As for `COCC(C)NC(=O)c1cc(Br)c2c(c1)OCCO2` (stereo not given), the Percent Effect is -9.24% in assay [1] and -10.8% in assay [2].

Consider `COc1ccc(CS(=O)(=O)CC(=O)NCC2CC2)cc1F`, for which the Percent Effect in assay [1] is 3.98%; in assay [2], -12.5%.

Take `CC(C)Sc1ncccc1C(=O)NCc1ccc(CS(C)(=O)=O)cc1`: the figures for the Percent Effect in assay [1] and in assay [2] were -3.16% and 13.1%, respectively.

On to `CCNC(=O)N1CCN(C(=O)c2cc(Cl)cc3cccnc23)CC1`, for which the Percent Effect was -3.21% in assay [1] and -11.9% in assay [2].

In the case of `O=S1(=O)C[C@@H]2[C@H](C1)N(Cc1ncc[nH]1)CCN2CC1CC1`, the Percent Effect came out at 0.123% in assay [1] and 4.23% in assay [2].

Regarding `Cc1cnn(CC2CCCN2C(=O)CCc2ccsc2)c1` (stereo not given), the Percent Effect in assay [1] was -3.37%; in assay [2], 14.6%.

Turning to `Cc1nc(CN2CCOC(CN(C)c3cccnn3)C2)cs1` (stereo not given), the Percent Effect in assay [1] was -1.09%; in assay [2], 7.32%.

For `CC(C)OCCCN1CCCC(c2nc3ccccc3n2C(C)C)C1` (stereo not given), the Percent Effect was 6.04% in assay [1] and -18.5% in assay [2].

`CC(C)=CCN(C)C1CCCN(Cc2noc(C)n2)C1` (stereo not given): the Percent Effect in assay [1] worked out at 3.23%; in assay [2], 25.2%.

For `CC(=O)N1CCOCC2(CN(Cc3ccc(C)o3)CCO2)C1` (stereo not given), the values for the Percent Effect in assay [1] and in assay [2] were 1.57% and -4.76%, respectively.

For the compound `Cc1nn(C)c(Cl)c1C1CCCN1C(=O)c1ccc2c(c1)OCO2` (stereo not given), the Percent Effect in assay [1] was -0.434%; in assay [2] it was 12%.

On to `Cn1c(CNc2c(F)cccc2-n2cccn2)cc(=O)n(C)c1=O`, for which the Percent Effect in assay [1] is -0.864%; in assay [2], 0.236%.

`COc1ccc(-c2nc(CN3CCc4c(ncn4C)C3)cs2)cc1`: the values for the Percent Effect in assay [1] and in assay [2] were -3.7% and -71.2%, respectively.

On to `Cc1cccc(C(=O)NCc2ccnc(N(C)C)c2)n1`, for which the figures for the Percent Effect in assay [1] and in assay [2] were -1.33% and -8.62%, respectively.

Regarding `Cc1cc(C)n(CC2CN(Cc3nnsc3Cl)CCO2)n1` (stereo not given), the figures for the Percent Effect in assay [1] and in assay [2] were -1.81% and 31.3%, respectively.

`CNC(=O)[C@@H]1C[C@H]2CN(Cc3nccs3)C[C@H]2N1C`: the Percent Effect in assay [1] is 1.25%; in assay [2] it was -17%.

In the case of `CCn1cc(CN2CCCN(C(=O)CCc3ccncc3)CC2)cn1`, the Percent Effect in assay [1] is 0.516%; in assay [2], -80.5%.

On to `Cc1ncsc1CCC(=O)NCc1cc2n(n1)CCN(C(=O)N(C)C)C2`, for which the Percent Effect was -4.32% in assay [1] and -29.5% in assay [2].

Take `Cn1cnc(S(=O)(=O)N2CCCC2)c1Cl`: the Percent Effect in assay [1] was -1.03%; in assay [2], -7.1%.

In the case of `O=C1CCSCC(C(=O)N2CCN(C3CCCCC3)CC2)N1` (stereo not given), the figures for the Percent Effect in assay [1] and in assay [2] were -4.14% and -2.45%, respectively.

For `Cc1cnc2n(c1=O)CC(C(=O)Nc1cccc3cccnc13)CS2` (stereo not given), the Percent Effect in assay [1] was 16.3%; in assay [2] it was 23.5%.

For `Cc1nc(C(=O)N2CCCC(c3cccc(-n4ccnc4)n3)C2)co1` (stereo not given), the Percent Effect was -0.67% in assay [1] and 3.79% in assay [2].

On to `CC(NC(=O)N(C)CCCOc1ccc(F)cc1)c1nncn1C` (stereo not given), for which the results for the Percent Effect in assay [1] and in assay [2] were -2.37% and -11.9%, respectively.

On to `O=C(CCN1CCCN(c2nccs2)CC1)NCC1CCCCC1`, for which the Percent Effect in assay [1] was -3.75%; in assay [2] it was -2.79%.
